{"source": "PubChem BioAssay (NCI)", "note": "The panel holds about 83,000 compounds, 20% with a hit somewhere; the sample as a whole holds those more often.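 Compound tested at a single concentration for 48 hours in 96-well plates; a percent growth value below 10 was scored as active.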 Unmarked numbers belong to inactive results. Activity calls are given as the source filed them."}
{"system": "HL-60(TB) leukemia", "assay": "NCI-60 one-dose screen, 48 h (100 = growth as untreated, 0 = no growth, -100 = all killed)", "settings": "10 µM unless noted"}
{"compound": "Nc1c(C(=O)Nc2ccccc2Cl)sc2nc3c(cc12)C(=O)CCC3", "growth": "67.1%"}
{"compound": "COc1ccc(/C=C2\\Oc3cc(OCCCN4CCCCC4)ccc3C2=O)cc1OC", "growth": "99.9%"}
{"compound": "CN1C(=O)c2cc(Cl)nc3c(NC(=O)c4cccc(Cl)c4)c(Cl)c(NC(=O)c4cccc(Cl)c4)c1c23", "growth": "-30.7% (active)"}
{"compound": "O=C(CCN1C(=O)/C(=C/c2ccc(Cl)cc2)SC1=S)NCCCN1CCOCC1", "growth": "98.9%"}
{"compound": "CC1CCc2cc(F)cc3c(=O)c(C(=O)O)cn1c23", "note": "(stereo unspecified)", "growth": "107%"}
{"compound": "CN1CCN(CCCNC(=O)c2c3c(n4ccccc24)C(=O)c2ncccc2C3=O)CC1", "growth": "-25.4% (active)"}
{"compound": "Oc1ccc(N=Nc2nccs2)c(O)c1", "growth": "5.98% (active)"}
{"compound": "Cc1ccccc1CNc1c2ccccc2nc2ccccc12", "growth": "15.3%"}
{"compound": "CN(C)c1cc(NN=C(c2ccc(O)cc2)c2ccc(O)cc2)c([N+](=O)[O-])cc1[N+](=O)[O-]", "growth": "127%"}
{"compound": "COc1ccc(OC2=CC(=O)c3ccc(C)nc3C2=O)cc1", "growth": "52.1%"}
{"compound": "O=C(N=Nc1c(O)[nH]c2ccccc12)Nc1ccc(F)cc1", "growth": "94.5%"}
{"compound": "CC(=O)OC[C@H]1OC(Sc2sc(C(=O)c3ccc(Cl)cc3)c(N)c2-c2nc3ccccc3s2)[C@H](OC(C)=O)[C@@H](OC(C)=O)[C@@H]1OC(C)=O", "note": "(stereo partly specified)", "growth": "108%"}
{"compound": "CCCCCCCCCCCCCCCCCCOCC(COCCOCC[N+]1(CCCCCC(=O)[O-])CCCC1)Oc1ncccn1", "note": "(stereo unspecified)", "growth": "-32.2% (active)"}
{"compound": "CCn1c(SCC(=O)N/N=C(\\C)c2ccc(Cl)cc2)nc2c1c(=O)n(C)c(=O)n2C", "growth": "101%"}
{"compound": "COc1cccc(C(=O)Nc2ccc(CN3CCc4nc5cc(OC)c(OC)cc5cc43)cc2)c1", "growth": "60%"}
{"compound": "CC(=O)OC(C)COc1ccc(-c2ccccc2)cc1", "note": "(stereo unspecified)", "growth": "104%"}
{"compound": "CC1(C)C(=O)/C(=C\\c2ccccn2)C[C@]2(C)[C@H]3CC[C@@H]4[C@@H](C(=O)/C=C/c5ccccn5)CC[C@@]4(C)[C@]3(C)CC[C@@H]12", "growth": "-14.4% (active)"}
{"compound": "CCC(c1ccc(OC)cc1)C(CC)c1ccc(OCC[N+](C)(C)C)cc1", "note": "(stereo unspecified)", "growth": "-17.4% (active)"}
{"compound": "CCc1c2c(nc3ccc(OC(=O)N4CCC(N5CCCCC5)CC4)cc13)-c1cc3c(c(=O)n1C2)COC(=O)[C@]3(O)CC", "growth": "-14% (active)"}
{"compound": "C[N+]1=C(/C=C/c2ccc(I)cc2)C(C)(C)c2ccccc21", "growth": "39.4%"}
{"compound": "CCOC(=O)C1=C(C)N=C2SC=C(c3ccccc3)N2[C@H]1c1cn[nH]c1-c1ccc(Cl)cc1", "growth": "1.71% (active)"}
{"compound": "COc1cc(-c2nc3ccccc3s2)ccc1OCc1nc2n(n1)S(=O)(=O)c1ccccc1N2c1ccccc1", "growth": "16.2%"}
{"compound": "CC1=C(C)C(=O)C(Nc2cccc(C(=O)OC(C)(C)C)c2)=C(Br)C1=O", "growth": "54.9%"}
{"compound": "Cc1cc(NC(=O)C2c3ccccc3C(=O)N(CC(C)C)C2c2cccs2)no1", "note": "(stereo unspecified)", "growth": "0.0249% (active)"}
{"compound": "COc1cc(-c2nn(-c3ccc(NC(=O)Nc4ccc(Cl)c(Cl)c4)cc3)cc2-c2ccncc2)ccc1Cl", "growth": "4.29% (active)"}
{"compound": "O=c1[nH]nnc2c1ncn2C1OC(CO)C(O)C1O", "note": "(stereo unspecified)", "growth": "25.2%"}
